Measured values published in PubChem BioAssay AID1159580 (chemical genetic matrix, 2015).
Out of some 5,500 compounds screened, about 2,000 (36%) were called active. Roughly 18% stayed inconclusive and do not appear here. Some of the results follow. Unmarked numbers belong to inactive results. No stated cut-off is given here; in the data, active means normalized growth mostly below about 0.91 (no sharp cut-off); inconclusive means no clear call, values can overlap the other calls; inactive means mostly above about 0.92.

Assay: chemical genetic growth profiling, strain panel (AID 1159580);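 further: tested at 20 µM; growth read once vehicle control cultures reached saturation at 30 °C; 1 = growth at the plate median or of vehicle wells; lower values mean less growth of the strain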
Conditions: S. cerevisiae deletion strains, growth OD
[1] = locus YAL021C, strain ccr4, active compounds read low
[2] = locus YAL026C, strain drs2, active compounds read low
[3] = locus YAL030W, strain snc1, active compounds read low
[4] = locus YBL061C, strain skt5, active compounds read low
[5] = locus YBR009C, strain hhf1, active compounds read low
[6] = locus YBR023C, strain chs3, active compounds read low
[7] = locus YBR171W, strain sec66, active compounds read low
[8] = locus YBR231C, strain swc5, active compounds read low
[9] = locus YBR279W, strain paf1, active compounds read low
[10] = locus YCL011C, strain gbp2, active compounds read low
[11] = locus YCL016C, strain dcc1, active compounds read low
[12] = locus YCL069W, strain vba3, active compounds read low
[13] = locus YCR088W, strain abp1, active compounds read low
[14] = locus YDL005C, strain med2, active compounds read low
[15] = locus YDL040C, strain nat1, active compounds read low
[16] = locus YDR001C, strain nth1, active compounds read low
[17] = locus YDR069C, strain doa4, active compounds read low
[18] = locus YDR137W, strain rgp1, active compounds read low
[19] = locus YDR159W, strain sac3, active compounds read low
[20] = locus YDR297W, strain sur2, active compounds read low
[21] = locus YDR334W, strain swr1, active compounds read low
[22] = locus YDR335W, strain msn5, active compounds read low
[23] = locus YDR392W, strain spt3, active compounds read low
[24] = locus YEL003W, strain gim4, active compounds read low
[25] = locus YEL037C, strain rad23, active compounds read low
[26] = locus YEL061C, strain CIN8 (second series), active compounds read low
[27] = locus YER015W, strain faa2, active compounds read low
[28] = locus YER016W, strain bim1, active compounds read low
[29] = locus YER111C, strain swi4, active compounds read low
[30] = locus YER155C, strain BEM2 (second series), active compounds read low
[31] = locus YFR010W, strain ubp6, active compounds read low
[32] = locus YGL167C, strain pmr1, active compounds read low
[33] = locus YGL173C, strain kem1, active compounds read low
[34] = locus YGL227W, strain vid30, active compounds read low
[35] = locus YGL240W, strain doc1, active compounds read low
[36] = locus YGL253W, strain hxk2, active compounds read low
[37] = locus YHR013C, strain ard1, active compounds read low
[38] = locus YHR027C, strain rpn1, active compounds read low
[39] = locus YHR030C, strain SLT2, active compounds read low
[40] = locus YHR079C, strain IRE1, active compounds read low
[41] = locus YHR142W, strain chs7, active compounds read low
[42] = locus YJL092W, strain hpr5, active compounds read low
[43] = locus YJL095W, strain BCK1 (second series), active compounds read low
[44] = locus YJL095W, strain BCK1, active compounds read low
[45] = locus YJL115W, strain asf1, active compounds read low
[46] = locus YJL129C, strain trk1, active compounds read low
[47] = locus YJL154C, strain vps35, active compounds read low
[48] = locus YJL164C, strain tpk1, active compounds read low
[49] = locus YJL166W, strain qcr8, active compounds read low
[50] = locus YJL187C, strain SWE1, active compounds read low
[51] = locus YJR066W, strain TOR1, active compounds read low
[52] = locus YKL160W, strain elf1, active compounds read low
[53] = locus YKR026C, strain gcn3, active compounds read low
[54] = locus YKR091W, strain srl3, active compounds read low
[55] = locus YLL001W, strain dnm1, active compounds read low
[56] = locus YLL026W, active compounds read low
[57] = locus YLL041C, strain sdh2, active compounds read low
[58] = locus YLR027C, strain aat2, active compounds read low
[59] = locus YLR113W, strain HOG1, active compounds read low
[60] = locus YLR221C, strain rsa3, active compounds read low
[61] = locus YLR258W, strain gsy2, active compounds read low
[62] = locus YLR262C, strain YPT6 (second series), active compounds read low
[63] = locus YLR320W, strain mms22, active compounds read low
[64] = locus YLR342W, strain FKS1, active compounds read low
[65] = locus YLR357W, strain rsc2, active compounds read low
[66] = locus YLR370C, strain arc18, active compounds read low
[67] = locus YLR384C, strain iki3, active compounds read low
[68] = locus YML120C, strain ndi1, active compounds read low
[69] = locus YMR058W, strain fet3, active compounds read low
[70] = locus YMR125W, strain sto1, active compounds read low
[71] = locus YMR129W, active compounds read low
[72] = locus YMR205C, strain PFK2, active compounds read low
[73] = locus YMR231W, strain pep5, active compounds read low
[74] = locus YNL071W, strain lat1, active compounds read low
[75] = locus YNL183C, strain NPR1, active compounds read low
[76] = locus YNL209W, strain ssb2, active compounds read low
[77] = locus YNL248C, strain rpa49, active compounds read low
[78] = locus YNL322C, strain KRE1 (second series), active compounds read low
[79] = locus YNR049C, strain mso1, active compounds read low
[80] = locus YOR001W, strain rrp6, active compounds read low
[81] = locus YOR070C, strain gyp1, active compounds read low
[82] = locus YOR080W, strain dia2, active compounds read low
[83] = locus YOR083W, strain WHI5, active compounds read low
[84] = locus YOR106W, strain vam3, active compounds read low
[85] = locus YOR231W, strain MKK1, active compounds read low
[86] = locus YOR265W, strain rbl2, active compounds read low
[87] = locus YOR270C, strain vph1, active compounds read low
[88] = locus YOR290C, strain snf2, active compounds read low
[89] = locus YPL051W, strain arl3, active compounds read low
[90] = locus YPL078C, strain atp4, active compounds read low
[91] = locus YPL106C, strain sse1, active compounds read low
[92] = locus YPL240C, strain hsp82, active compounds read low
[93] = locus YPL256C, strain CLN2, active compounds read low

## COC(=O)[C@H](c1ccccc1Cl)N1CCc2sccc2C1
[1]
  normalized growth: 0.993
[2]
  normalized growth: 0.99
[3]
  normalized growth: 0.982
[4]
  normalized growth: 0.994
[5]
  normalized growth: 0.989
[6]
  normalized growth: 0.981
[7]
  normalized growth: 0.973
[8]
  normalized growth: 0.998
[9]
  normalized growth: 0.986
[10]
  normalized growth: 0.968
[11]
  normalized growth: 0.993
[12]
  normalized growth: 0.991
[13]
  normalized growth: 0.976
[14]
  normalized growth: 0.991
[15]
  normalized growth: 0.961
[16]
  normalized growth: 0.985
[17]
  normalized growth: 1.01
[18]
  normalized growth: 0.912
[19]
  normalized growth: 0.987
Locus YDR195W, strain ref2
  normalized growth: 0.971
[20]
  normalized growth: 0.983
[21]
  normalized growth: 0.995
[22]
  normalized growth: 1.01
[23]
  normalized growth: 0.984
[24]
  normalized growth: 0.969
[25]
  normalized growth: 0.981
[26]
  normalized growth: 0.98
[27]
  normalized growth: 0.986
[28]
  normalized growth: 0.98
[29]
  normalized growth: 0.972
[30]
  normalized growth: 0.97
[31]
  normalized growth: 1
[32]
  normalized growth: 0.967
[33]
  normalized growth: 0.979
[34]
  normalized growth: 0.988
[35]
  normalized growth: 0.989
[36]
  normalized growth: 1
[37]
  normalized growth: 1.07
[38]
  normalized growth: 0.987
[39]
  normalized growth: 0.961
[40]
  normalized growth: 0.956
[41]
  normalized growth: 1.01
[42]
  normalized growth: 0.98
[43]
  normalized growth: 0.983
[44]
  normalized growth: 0.98
[45]
  normalized growth: 1
[46]
  normalized growth: 0.959
[47]
  normalized growth: 0.97
[48]
  normalized growth: 0.976
[49]
  normalized growth: 0.991
[50]
  normalized growth: 0.984
[51]
  normalized growth: 0.982
[52]
  normalized growth: 0.988
[53]
  normalized growth: 1
[54]
  normalized growth: 0.983
[55]
  normalized growth: 1.01
[56]
  normalized growth: 0.977
[57]
  normalized growth: 0.991
[58]
  normalized growth: 0.983
[59]
  normalized growth: 0.932
[60]
  normalized growth: 0.992
[61]
  normalized growth: 0.982
[62]
  normalized growth: 0.95
[63]
  normalized growth: 0.963
[64]
  normalized growth: 0.982
[65]
  normalized growth: 1.09
[66]
  normalized growth: 0.975
[67]
  normalized growth: 0.975
[68]
  normalized growth: 0.961
[69]
  normalized growth: 0.989
[70]
  normalized growth: 0.993
[71]
  normalized growth: 0.979
[72]
  normalized growth: 0.971
[73]
  normalized growth: 0.995
[74]
  normalized growth: 0.968
[75]
  normalized growth: 0.941
[76]
  normalized growth: 0.998
[77]
  normalized growth: 1.07
[78]
  normalized growth: 0.981
[79]
  normalized growth: 0.978
[80]
  normalized growth: 1
[81]
  normalized growth: 0.986
[82]
  normalized growth: 0.994
[83]
  normalized growth: 0.981
[84]
  normalized growth: 1.03
[85]
  normalized growth: 0.938
[86]
  normalized growth: 0.985
[87]
  normalized growth: 1.02
[88]
  normalized growth: 1.02
[89]
  normalized growth: 0.992
[90]
  normalized growth: 0.996
[91]
  normalized growth: 0.987
[92]
  normalized growth: 0.986
[93]
  normalized growth: 0.894

## Clc1ccccc1CN1CCc2sccc2C1
[1]
  normalized growth: 1.01
[2]
  normalized growth: 1.01
[3]
  normalized growth: 1.01
[4]
  normalized growth: 1
[5]
  normalized growth: 1.01
[6]
  normalized growth: 1.01
[7]
  normalized growth: 1.02
[8]
  normalized growth: 1.02
[9]
  normalized growth: 1.02
[10]
  normalized growth: 1.01
[11]
  normalized growth: 1.01
Locus YCL061C, strain MRC1, active compounds read low
  normalized growth: 1.01
[12]
  normalized growth: 1.01
[13]
  normalized growth: 1
[14]
  normalized growth: 1.03
[15]
  normalized growth: 1.01
[16]
  normalized growth: 1.01
[17]
  normalized growth: 1
[18]
  normalized growth: 0.879
[19]
  normalized growth: 1.03
Locus YDR195W, strain ref2
  normalized growth: 1.05
[20]
  normalized growth: 1.01
[21]
  normalized growth: 1.01
[22]
  normalized growth: 1.01
[23]
  normalized growth: 0.77
[24]
  normalized growth: 1.01
[25]
  normalized growth: 0.985
[26]
  normalized growth: 1
[27]
  normalized growth: 1.01
[28]
  normalized growth: 1.01
[29]
  normalized growth: 1.01
[30]
  normalized growth: 0.928
[31]
  normalized growth: 0.995
[32]
  normalized growth: 1
[33]
  normalized growth: 1.01
[34]
  normalized growth: 1.02
[35]
  normalized growth: 0.947
[36]
  normalized growth: 1
[37]
  normalized growth: 1.07
[38]
  normalized growth: 1.01
[39]
  normalized growth: 1.04
[40]
  normalized growth: 1.03
[41]
  normalized growth: 0.961
[42]
  normalized growth: 1
[43]
  normalized growth: 1.01
[44]
  normalized growth: 0.985
[45]
  normalized growth: 1
[46]
  normalized growth: 0.973
[47]
  normalized growth: 1.01
[48]
  normalized growth: 0.994
[49]
  normalized growth: 0.981
[50]
  normalized growth: 1.01
[51]
  normalized growth: 0.969
[52]
  normalized growth: 0.987
[53]
  normalized growth: 0.994
[54]
  normalized growth: 1.01
[55]
  normalized growth: 1.02
[56]
  normalized growth: 1.01
[57]
  normalized growth: 1
[58]
  normalized growth: 1.01
[59]
  normalized growth: 0.98
[60]
  normalized growth: 0.983
[61]
  normalized growth: 1.01
[62]
  normalized growth: 0.884
[63]
  normalized growth: 0.927
[64]
  normalized growth: 1.01
[65]
  normalized growth: 1.04
[66]
  normalized growth: 1.01
[67]
  normalized growth: 1.01
[68]
  normalized growth: 0.986
[69]
  normalized growth: 1.01
[70]
  normalized growth: 1.04
[71]
  normalized growth: 1.01
[72]
  normalized growth: 0.998
[73]
  normalized growth: 1.01
[74]
  normalized growth: 0.906 (active)
[75]
  normalized growth: 0.949
[76]
  normalized growth: 1.01
[77]
  normalized growth: 0.953
[78]
  normalized growth: 1.01
[79]
  normalized growth: 1.01
[80]
  normalized growth: 0.988
[81]
  normalized growth: 1
[82]
  normalized growth: 1.01
[83]
  normalized growth: 0.982
[84]
  normalized growth: 0.977
[85]
  normalized growth: 1.02
[86]
  normalized growth: 1.01
[87]
  normalized growth: 0.952
[88]
  normalized growth: 1
[89]
  normalized growth: 0.973
[90]
  normalized growth: 0.964
[91]
  normalized growth: 1.01
[92]
  normalized growth: 1
[93]
  normalized growth: 1.02
